Hits are enriched below; roughly 4% of the tested compounds scored in any of these assays.
TROY signal inh = inhibitors of TROY-dependent NF-kB signaling | Q293 LMP1-TROYcd NF-kB luciferase reporter, 4 h | inhibition, % at 10 µM | 360,000 compounds, 0.98% hits | AID 1347056;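 active means compounds whose plate-normalised and pattern-corrected inhibition of the luciferase reporter signal at the single screening dose is 50% or more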
TWEAK-Fn14 inh = TWEAK-Fn14 signaling inhibition | 360,000 compounds, 2% hits | inhibition, % at 10 µM | TWEAK-stimulated Fn14 reporter cells, luciferase luminescence, 8 h; in the data active means inhibition above about 50%
KKLEB tox = CF airway cell cytotoxicity counter-screen; KKLEB CF airway cells viability, ATPlite luminescence, overnight; stronger effect = lower value; cells stimulated with P. aeruginosa culture filtrate; activity change (cytotoxicity), % at 5 µM; 360,000 compounds, 0.36% hits; AID 602141;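 active means corrected activity change at or below -50% at 5 µM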
Peg3 promoter = reduces Peg3 promoter-driven luciferase expression in HeLa; HeLa PEG-Prom luciferase reporter, luminescence, overnight; inhibition, % at 20 µM; 360,000 compounds, 1.7% hits;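 active means inhibition of at least 50% at 20 µM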
CF NFkB block = inhibitors of cystic fibrosis induced NF-kB | KKLEB NF-kB-GFP reporter, PAF-induced, GFP fluorescence overnight | inhibition, % at 5 µM | 360,000 compounds, 0.86% hits | AID 588850;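 active means at least 50% inhibition at 5 µM, scaled per plate between neutral and stimulator controls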;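 further: PAF is a Pseudomonas aeruginosa culture filtrate used as stimulus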
HIF-2a inh = inhibitors of HIF-2a; 786-0 RCC cells HIF-2a reporter, luciferase luminescence, overnight; 360,000 compounds, 0.72% hits; inhibition, % at 18.8 µM;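 active means inhibition of the luminescence signal of 40% or more relative to plate controls, in a single-dose primary screen at 18.75 µM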
Mdm2 MdmX conf = Mdm2/MdmX (human) interaction inhibition, confirmed. shares compounds with HIF-2a inh. SaOS-2 split-luciferase Mdm2/MdmX complementation, luminescence. inhibition, % at 8 µM. 740 compounds, 99% hits. AID 504601;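 active means mean inhibition of the luminescence signal across two replicates at or above 26 percent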
Target sequence (O15151 whole entry, looked up): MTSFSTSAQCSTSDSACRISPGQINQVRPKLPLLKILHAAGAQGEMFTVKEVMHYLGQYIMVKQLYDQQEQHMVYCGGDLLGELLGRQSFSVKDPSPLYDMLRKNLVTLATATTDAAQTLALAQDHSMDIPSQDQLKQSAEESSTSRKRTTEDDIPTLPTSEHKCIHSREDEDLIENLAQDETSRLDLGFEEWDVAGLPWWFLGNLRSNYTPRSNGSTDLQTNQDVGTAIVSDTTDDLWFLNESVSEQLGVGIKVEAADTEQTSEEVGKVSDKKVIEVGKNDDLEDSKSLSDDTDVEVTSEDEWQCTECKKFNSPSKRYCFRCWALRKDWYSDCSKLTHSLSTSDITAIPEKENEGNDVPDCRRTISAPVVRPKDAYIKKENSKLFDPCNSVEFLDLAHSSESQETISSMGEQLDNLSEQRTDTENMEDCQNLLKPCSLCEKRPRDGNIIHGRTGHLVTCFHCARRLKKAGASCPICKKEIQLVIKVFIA
Target sequence (Q00987 whole entry, looked up): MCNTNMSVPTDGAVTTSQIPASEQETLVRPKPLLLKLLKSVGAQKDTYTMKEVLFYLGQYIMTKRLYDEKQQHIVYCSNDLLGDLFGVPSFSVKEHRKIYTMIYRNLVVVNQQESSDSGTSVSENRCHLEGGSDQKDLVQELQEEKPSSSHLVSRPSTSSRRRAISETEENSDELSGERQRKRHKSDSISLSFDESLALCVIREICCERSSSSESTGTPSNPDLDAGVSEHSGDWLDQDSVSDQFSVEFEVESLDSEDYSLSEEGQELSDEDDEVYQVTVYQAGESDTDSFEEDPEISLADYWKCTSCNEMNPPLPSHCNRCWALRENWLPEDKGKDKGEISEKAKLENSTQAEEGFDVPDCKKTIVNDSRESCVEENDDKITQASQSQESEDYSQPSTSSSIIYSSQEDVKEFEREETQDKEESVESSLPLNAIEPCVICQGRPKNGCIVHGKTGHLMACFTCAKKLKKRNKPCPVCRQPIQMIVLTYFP
HIF-2a conf = confirmation of HIF-2a inhibitors. shares compounds with HIF-2a inh. 786-0 RCC cells, HIF-2a luciferase reporter luminescence, overnight. inhibition, % at 18.8 µM. 1,800 compounds, 56% hits. AID 651580;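 active means mean inhibition across four replicates of at least 40 percent at the single tested concentration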
HIF-1a counter = counter-screen for HIF-2a inhibitors: HIF-1a inhibition in MiaPaCa-2 cells; shares compounds with HIF-2a inh; AID 651589; 1,800 compounds, 72% hits; MiaPaCa-2 HIF-1a luciferase reporter, desferoxamine, overnight; inhibition, % at 18.8 µM;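 active means mean inhibition of the reporter signal across four replicates at the single tested dose of 50% or more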
Hits are given with their value.

What do the screens show for `CCNC(=O)NC(=O)COC(=O)CCCSc1nc2ccccc2s1`?
TROY signal inh: inactive; TWEAK-Fn14 inh: inactive; KKLEB tox: inactive; Peg3 promoter: inactive; CF NFkB block: inactive; HIF-2a inh: 60.3; HIF-2a conf: 85.6; HIF-1a counter: 59.9

How did Cc1cccc(C2(c3cccc(C)c3)CC2C(=O)Nc2ccc([N+](=O)[O-])cc2O)c1 (configuration not stated) do in these assays?
TROY signal inh: 60; TWEAK-Fn14 inh: 74; KKLEB tox: -62; Peg3 promoter: 54; CF NFkB block: 58; HIF-2a inh: inactive; Mdm2 MdmX conf: 100

What do the screens show for `CCn1c(=O)oc2cc(NC(=O)CCl)ccc21`?
TROY signal inh: inactive; TWEAK-Fn14 inh: inactive; KKLEB tox: inactive; Peg3 promoter: inactive; CF NFkB block: inactive; HIF-2a inh: 40.2; HIF-2a conf: inactive; HIF-1a counter: 84.1

How did COc1ccc2[nH]c3c(=O)n(/N=C/[C@H]4C(C)C=C(C)CC4C)c(=O)[nH]c3c2c1 (some centres not stated) do in these assays?
TROY signal inh: inactive; TWEAK-Fn14 inh: inactive; KKLEB tox: inactive; Peg3 promoter: 51.0; CF NFkB block: inactive; HIF-2a inh: 57.5; HIF-2a conf: inactive; HIF-1a counter: 100.2

How did COc1ccc(N(C(=O)CCl)C(C(=O)NCCc2ccccc2)c2cccs2)cc1 (configuration not stated) do in these assays?
TROY signal inh: inactive; TWEAK-Fn14 inh: 60.4; KKLEB tox: -92.1; Peg3 promoter: 105.1; CF NFkB block: 90.2; HIF-2a inh: 96.4; HIF-2a conf: 98.2; HIF-1a counter: 106.9

Results for CNC(=O)c1[nH]cnc1C(=O)Nc1ccc(OC)cc1 ?
TROY signal inh: inactive; TWEAK-Fn14 inh: inactive; KKLEB tox: inactive; Peg3 promoter: inactive; CF NFkB block: inactive; HIF-2a inh: inactive

What do the screens show for `CCN1CCN(c2ccc(S(=O)(=O)N3CCOCC3)cc2NC(=O)c2ccc(F)cc2Cl)CC1`?
TROY signal inh: inactive; TWEAK-Fn14 inh: inactive; KKLEB tox: inactive; Peg3 promoter: inactive; CF NFkB block: inactive; HIF-2a inh: inactive

What do the screens show for `COc1ccc(C(=O)NCCc2nnc3ccc(SCC(=O)NCCc4ccc(OC)c(OC)c4)nn23)cc1`?
TROY signal inh: inactive; TWEAK-Fn14 inh: inactive; KKLEB tox: inactive; Peg3 promoter: inactive; CF NFkB block: inactive; HIF-2a inh: inactive

Results for Cc1nn(C)cc1S(=O)(=O)Nc1ccc2c(c1)OCCO2 ?
TROY signal inh: 82; TWEAK-Fn14 inh: 77; KKLEB tox: inactive; Peg3 promoter: inactive; CF NFkB block: inactive; HIF-2a inh: 41; HIF-2a conf: 45; HIF-1a counter: 56

What do the screens show for `CCNC(=S)N1CCN(CC)CC1`?
TROY signal inh: inactive; TWEAK-Fn14 inh: inactive; KKLEB tox: inactive; Peg3 promoter: inactive; CF NFkB block: inactive; HIF-2a inh: inactive

What do the screens show for `Cc1cc(C)c(C(=O)/C=C/C=C/c2ccccc2)c(=O)[nH]1`?
TROY signal inh: inactive; TWEAK-Fn14 inh: inactive; KKLEB tox: inactive; Peg3 promoter: inactive; CF NFkB block: inactive; HIF-2a inh: inactive

How did CCc1ccc(OCC(=O)NC(NC(=S)Nc2ccccc2OC)C(Cl)(Cl)Cl)cc1 (configuration not stated) do in these assays?
TROY signal inh: inactive; TWEAK-Fn14 inh: inactive; KKLEB tox: inactive; Peg3 promoter: inactive; CF NFkB block: inactive; HIF-2a inh: 49.9; HIF-2a conf: inactive; HIF-1a counter: inactive

How did COc1cccc2c1C(CO)N1C(C#N)C3CC(C(=O)O)C(C1C2)N3C (configuration not stated) do in these assays?
TROY signal inh: 51.4; TWEAK-Fn14 inh: 101.7; KKLEB tox: -52.2; Peg3 promoter: 108.1; CF NFkB block: 96.5; HIF-2a inh: 42.2; Mdm2 MdmX conf: 103.5; HIF-2a conf: inactive; HIF-1a counter: 105.9

What do the screens show for `CCCn1c(=N)n(CC(=O)OCC)c2ccccc21`?
TROY signal inh: inactive; TWEAK-Fn14 inh: inactive; KKLEB tox: inactive; Peg3 promoter: inactive; CF NFkB block: inactive; HIF-2a inh: inactive

What do the screens show for `Cc1nc(SCc2ccc(C(=O)O)cc2)nc2c1CCCC2`?
TROY signal inh: inactive; TWEAK-Fn14 inh: inactive; KKLEB tox: inactive; Peg3 promoter: inactive; CF NFkB block: inactive; HIF-2a inh: 82.3; HIF-2a conf: 88.9; HIF-1a counter: 61.7

How did Cc1cc(C)c2cc3c(N)c(C(=O)N4CCOCC4)sc3nc2c1 do in these assays?
TROY signal inh: inactive; TWEAK-Fn14 inh: inactive; KKLEB tox: inactive; Peg3 promoter: inactive; CF NFkB block: inactive; HIF-2a inh: inactive

What do the screens show for `NC(c1csc(Nc2nncc3ccccc23)n1)C1CCCCC1` (configuration not stated)?
TROY signal inh: inactive; TWEAK-Fn14 inh: inactive; KKLEB tox: inactive; Peg3 promoter: 113.0; CF NFkB block: inactive; HIF-2a inh: 68.3; HIF-2a conf: inactive; HIF-1a counter: 106.5

What do the screens show for `O=C(Cc1ccccc1)NCC(=O)N1CCC2(CC1)NCCc1[nH]cnc12`?
TROY signal inh: inactive; TWEAK-Fn14 inh: inactive; KKLEB tox: inactive; Peg3 promoter: inactive; CF NFkB block: inactive; HIF-2a inh: inactive

How did CS(=O)(=O)c1ccc(Cl)c(NC(=O)c2cccc(-n3cnnn3)c2)c1 do in these assays?
TROY signal inh: inactive; TWEAK-Fn14 inh: inactive; KKLEB tox: inactive; Peg3 promoter: inactive; CF NFkB block: inactive; HIF-2a inh: 50.9; HIF-2a conf: inactive; HIF-1a counter: inactive

Results for N#Cc1ccc(-c2nc3ccc(Br)cn3c2Cc2ccsc2)cc1 ?
TROY signal inh: inactive; TWEAK-Fn14 inh: inactive; KKLEB tox: inactive; Peg3 promoter: inactive; CF NFkB block: inactive; HIF-2a inh: inactive

What do the screens show for `O=[N+]([O-])c1cc(-c2csc(NCCc3nc4cc(Cl)c(N5CCCCC5)cc4n3CCCO)n2)ccc1Cl`?
TROY signal inh: inactive; TWEAK-Fn14 inh: inactive; KKLEB tox: inactive; Peg3 promoter: inactive; CF NFkB block: inactive; HIF-2a inh: inactive

How did CC(=O)/C(=C/c1ccccc1)C(=O)Nc1ccccc1C do in these assays?
TROY signal inh: inactive; TWEAK-Fn14 inh: 80; KKLEB tox: inactive; Peg3 promoter: 73; CF NFkB block: inactive; HIF-2a inh: 92; HIF-2a conf: 88; HIF-1a counter: 103
